Assay results: PubChem BioAssay AID1531 (NMMLSC, 2009)
About 3,300 (1.1%) of roughly 290,000 compounds were called active. This is one part of a sample in which actives are shown more often than they occur. Cut-off read from the data, not from the text of the source: active = binding response below about 67% or above about 130%; inconclusive = no clear call, values can overlap the other calls; inactive = in between.

What follows are molecules tested against Mitogen-activated protein kinase kinase kinase 2 (Homo sapiens) (UniProt Q9Y2U5) (assay: modulators of MEK5 binding to wildtype MEKK2, primary screen, biochemical, multiplex bead flow cytometry, Alexa488-MEK5 (AID 1531)). Conditions: Alexa488-MEK5 binding to MEKK2 WT, at 10 µM, actives lie on both sides.
`COC(C[C@@H]1O[C@@H]1C(=O)[C@@H](C)OCc1ccccc1)OC` was tested, and the binding response (% of control) was 97% (inactive).
`CC/S(CC1CC1(Cl)Cl)=N\S(=O)(=O)c1ccc(C)cc1` (configuration not stated) was tested, and the binding response (% of control) was 96% (inactive).
`Cc1ccc(C(CNC(=O)Nc2cccc(C)c2)N2CCN(C)CC2)cc1` (configuration not stated) was tested, and the binding response (% of control) was 104% (inactive).
With `Cc1cc2cc(CNC(=O)c3cccs3)ccc2[nH]1` the binding response (% of control) was 55% [inhibitor] (active).
For `CCCCNC(=O)CCn1c(=S)[nH]c2cc3c(cc2c1=O)OCO3`, the binding response (% of control) was 99% (inactive).
`CCCCNC(=O)N(O)C1N(/N=C/c2ccccc2O)C(=S)SC1(C)C` (configuration not stated) was tested, and the binding response (% of control) was 101% (inactive).
In the case of `CC(C)c1ccccc1OCC(O)CN(CC(O)COc1cccc2ccccc12)C(C)C` (configuration not stated), the binding response (% of control) is reported as 181% (active).
With `COCC(C)NC(=O)COc1nncc2ccccc12` (configuration not stated) the binding response (% of control) was 40% [inhibitor] (active).
For `C#CCNC(=O)[C@H](Cc1ccc(C(=O)c2ccccc2)cc1)NC(=O)OC(C)(C)C`, the binding response (% of control) was 101% (inactive).
In the case of `Cc1cc(C)cc(N(CC(=O)N2CC=C(c3ccccc3)CC2)S(=O)(=O)c2c(C)noc2C)c1`, the binding response (% of control) is reported as 112% (inactive).
With `Cc1c(CN2CCC(CO)(CCOc3ccccc3)CC2)[nH]c2ccc(Cl)cc12` the binding response (% of control) was 227% (active).
In the case of `COc1ccc(C2CC(=O)Nc3cc(C)c(C)cc32)c(OC)c1OC` (configuration not stated), the binding response (% of control) is reported as -2% [inhibitor] (active).
`COc1cc(NC(=O)CCS(=O)(=O)c2ccc3c(c2)oc(=O)n3C)cc(OC)c1` was tested, and the binding response (% of control) was 100% (inactive).
`COc1ccccc1N1CCN(c2nc(C)cc(=O)[nH]2)CC1` was tested, and the binding response (% of control) was 107% (inactive).
In the case of `O=C(NCc1ccccc1Cl)NC(=O)c1csc([N+](=O)[O-])c1`, the binding response (% of control) is reported as -14% [inhibitor] (active).
`CCOC(=O)c1ccc(N2C(=O)CC(N3CCC(C(=O)OCC)CC3)C2=O)cc1` (configuration not stated) was tested, and the binding response (% of control) was 105% (inactive).
For `O=C(CN1C(=O)c2cccnc2Oc2ccc(Cl)cc21)Nc1ccc(F)cc1`, the binding response (% of control) was 50% [inhibitor] (active).
`Cc1ccc(N2C(=O)CC(N3CCSCC3)C2=O)c(C)c1` (configuration not stated) was tested, and the binding response (% of control) was 62% [inhibitor] (active).
`COc1cc2c(cc1OC)C(c1ccncc1)CC(=O)N2` (configuration not stated) was tested, and the binding response (% of control) was 117% (inactive).
`Cc1nc2nc[nH]n2c(=O)c1C/C=C/c1ccccc1` was tested, and the binding response (% of control) was 83% (inactive).
In the case of `COc1cccc(OCCCN2CCCCCC2)c1`, the binding response (% of control) is reported as 102% (inactive).
`Cc1snc(SCc2c(F)cccc2Cl)c1C#N` was tested, and the binding response (% of control) was 108% (inactive).
For `CCN(CC)CCC(c1cc(OC)c(OC)c(OC)c1)c1c(OC)cc(OC)c2c(-c3ccccc3)cc(=O)oc12` (configuration not stated), the binding response (% of control) was 90% (inactive).
In the case of `C#CC(C)(C)NC(=O)CSc1nc2c(c(=O)n(C)c(=O)n2C)n1CCCC`, the binding response (% of control) is reported as 106% (inactive).
In the case of `COC(=O)c1[nH]c2ccccc2c1NC(=O)CN1CCCc2ccccc21`, the binding response (% of control) is reported as -2% (active).
`CCOc1ccc(C(=O)NCCCN2CCCC2=O)cc1` was tested, and the binding response (% of control) was 112% (inactive).
For `CCN(CC(=O)NCC(=O)Nc1cccc(C)c1C)Cc1ccccc1`, the binding response (% of control) was 103% (inactive).
In the case of `COc1ccc(CN2[C@@H](CC(=O)O)c3cc(F)ccc3S2(=O)=O)cc1`, the binding response (% of control) is reported as 84% (inactive).
With `Cc1cccc(C)c1NC(=O)COC(=O)c1ccccc1O` the binding response (% of control) was 97% (inactive).
In the case of `Cc1[nH]c2ccccc2c1/C=N/NC(=O)CNC(=O)c1ccc2c(c1)OCO2`, the binding response (% of control) is reported as 100% (inactive).
In the case of `Cc1ccc(S(=O)(=O)N(C)C)cc1NC(=O)/C=C/c1cccs1`, the binding response (% of control) is reported as 107% (inactive).
In the case of `CC(C)[C@H](NC(=O)N1CCn2c1nc1ccccc12)C(=O)NC1CC1`, the binding response (% of control) is reported as 101% (inactive).
In the case of `COc1ccc(CCNCc2c(-c3ccccc3)n(C)c3ccccc23)cc1`, the binding response (% of control) is reported as 131% (inactive).
In the case of `CCCCCCCCCCOC(=O)Cn1c(COc2ccc(C)cc2)[n+](C)c2ccccc21`, the binding response (% of control) is reported as 319% (active).
With `CC(=O)Nc1ccc(NC(=O)COc2ccc(-c3ccccc3)cc2)cc1` the binding response (% of control) was 97% (inactive).
For `Cc1[nH]c(=O)c(C(=O)/C=C/c2ccccc2)c2c1CCCC2`, the binding response (% of control) was 101% (inactive).
In the case of `CCN1/C(=C/c2ccc3ccc(C)cc3[n+]2CC)Sc2ccccc21`, the binding response (% of control) is reported as 74% (inactive).
In the case of `CN(C)CCN(C(=O)C1=COCCO1)c1nc2ccc(Cl)cc2s1`, the binding response (% of control) is reported as 111% (inactive).
For `CCOc1ccccc1N1C(=O)CC(Sc2nccc(C)n2)C1=O` (configuration not stated), the binding response (% of control) was 105% (inactive).
`CCOc1ccc2nc(N(CCN(C)C)C(=O)c3ccc4ccccc4c3)sc2c1` was tested, and the binding response (% of control) was 129% (inactive).
`CN(C)CCCn1c(SCc2ccc(Cl)cc2)nnc1-c1ccncc1` was tested, and the binding response (% of control) was 109% (inactive).
With `Cc1cc(C(=O)NC2CCN(Cc3ccccc3)CC2)n[nH]1` the binding response (% of control) was 98% (inactive).
`O=C(CCN1CCc2ccccc2C(O)(c2ccccc2)C1)c1ccc2c(c1)OCCO2` (configuration not stated) was tested, and the binding response (% of control) was 103% (inactive).
For `O=C(Cc1c(F)cccc1Cl)N1CCN(C(=O)c2ccco2)CC1`, the binding response (% of control) was 99% (inactive).
For `Cc1ccccc1OCC(O)CN1CCN(c2ccccn2)CC1` (configuration not stated), the binding response (% of control) was 99% (inactive).
In the case of `O=C(NC1CCN(Cc2ccccc2)CC1)c1c(F)cccc1F`, the binding response (% of control) is reported as 113% (inactive).
In the case of `COc1ccccc1/C=N/Nc1nc(C)c(C(C)=O)s1`, the binding response (% of control) is reported as 95% (inactive).
